Many of the other results were omitted from the sample, so hits are more common in it than they were.
Glioma ERSR ind: ER stress response induction in glioma; U87-MG GRP78 promoter luciferase reporter, 16 h; Potency, µM, for the others: at the top dose activation, actives largely listed as activators; 420,000 compounds, 0.02% hits; AID 602332; also: series mostly up to about 76 µM; % of control where 0% means no effect; nearly all actives have a fitted effect of over 35% in size
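ERSR induction read as luciferase luminescence (Bright-Glo, 10 min at room temperature) in stably transfected human U87-MG glioma cells exposed to compounds for 16 h, using GRP78 as sensor.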
Sfp PPTase inh: Sfp phosphopantetheinyl transferase inhibition | Q9F4F7 | Biochemical Sfp PPTase activity, qHTS | Potency, µM, without a hit: largest response in the series, negative = inhibition, most hits filed as inhibitors | 310,000 compounds, 3.5% hits | AID 1490;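 also: the enzyme is Sfp with the accession as filed and its product quenches rhodamine fluorescence; 0% = enzyme reaction without inhibitor and -100% = no enzyme wells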
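Reaction rates are the 30-min fluorescence difference (ex 525, em 598 nm) in wells containing 15 nM Sfp, 5 uM rhodamine-CoA and 12.5 uM BHQ-2-YbbR at pH 7.6 with 10 mM MgCl2.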
VDR inh: vitamin D3 receptor (human) inhibition; VDR-SRC2-3 peptide fluorescence polarization, 2 h; Potency, µM, inactives show max response, negative = inhibition, most hits filed as inhibitors; 400,000 compounds, 0.93% hits; AID 504847; also: % is scaled to controls: 0 for no effect and ±100 for the full control effect
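Signal is fluorescence polarization, reporting how far test compounds block the interaction of VDR with the SRC2-3 coregulator peptide after a 2 h room-temperature incubation.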
12-LOX inh: inhibitors of human 12S-lipoxygenase ALOX12 | purified 12hLO, xylenol orange hydroperoxide absorbance | 580,000 compounds, 1.1% hits | P18054 | Potency, µM (doses to about 108 µM), without a hit: at the top dose activity change, negative = inhibition, hits mostly inhibitors | AID 1671190; also: % is scaled to controls: 0 for no effect and ±100 for the full control effect
Target sequence (P18054 whole entry, looked up): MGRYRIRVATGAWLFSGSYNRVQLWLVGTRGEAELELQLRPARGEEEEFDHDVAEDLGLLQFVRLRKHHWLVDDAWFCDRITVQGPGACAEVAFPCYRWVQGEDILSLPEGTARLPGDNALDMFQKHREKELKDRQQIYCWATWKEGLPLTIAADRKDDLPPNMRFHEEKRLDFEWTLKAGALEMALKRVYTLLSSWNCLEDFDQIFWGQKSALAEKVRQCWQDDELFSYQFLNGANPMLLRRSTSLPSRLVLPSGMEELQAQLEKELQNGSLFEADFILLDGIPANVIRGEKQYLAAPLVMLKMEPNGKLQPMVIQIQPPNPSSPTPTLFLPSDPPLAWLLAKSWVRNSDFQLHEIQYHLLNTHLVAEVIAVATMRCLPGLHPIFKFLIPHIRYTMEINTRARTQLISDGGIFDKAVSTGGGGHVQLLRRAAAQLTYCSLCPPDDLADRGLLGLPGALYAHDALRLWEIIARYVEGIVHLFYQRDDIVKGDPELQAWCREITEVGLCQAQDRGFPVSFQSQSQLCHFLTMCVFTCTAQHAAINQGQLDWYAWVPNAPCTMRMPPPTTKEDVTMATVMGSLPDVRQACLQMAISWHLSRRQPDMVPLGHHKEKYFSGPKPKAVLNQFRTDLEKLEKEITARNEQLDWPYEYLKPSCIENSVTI
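Hydroperoxide product was detected by ferrous iron/xylenol orange as the 573 to 405 nm absorbance ratio. Arachidonic acid at 40 uM (final) was turned over for 30 min at room temperature by 150 nM human 12hLO, pH 7.0 Hepes buffer, after 15 min compound preincubation.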
G9a inh: inhibitors of human histone lysine methyltransferase G9a; Potency, µM (titrated, usually from 102 µM), inactives show at the highest dose activity, negative = inhibition, usual class: inhibitors; 350,000 compounds, 8.8% hits; G9a H3K9 monomethylation, AlphaScreen, 2 h; AID 504332; Q96KQ7; also: % is scaled to controls: 0 for no effect and ±100 for the full control effect; nearly all actives have a fitted effect of over 75% in size
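Signal arises when biotinylated H3K9 peptide, once monomethylated, bridges streptavidin donor and antibody-captured acceptor beads. Enzyme at 20 nM was preincubated 15 min with test compounds; peptide 500 nM and SAM 20 uM then reacted for 2 h.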
Numbers without * were called inactive; [ ] = remark or other dose. Calls follow the shape of the dose curve; as a rule, active = well fitted curve in the direction sought with a large enough effect; inconclusive = small, poorly fitted or top-dose-only effect, or another doubt; inactive = no such curve, though single readings can be large; an effect the other way counts as inactive or inconclusive. Potency is read from the fitted curve at half-maximal effect.

Cc1ccc(/C=N/NC(=O)c2ccncc2)cc1 was read as Glioma ERSR ind 1%, Sfp PPTase inh 13%, VDR inh 9% and 12-LOX inh 28%.
For Cc1ccc(S(=O)(=O)Nn2c(C)ccc2C)cc1 the results were Glioma ERSR ind -1%, Sfp PPTase inh 56µM*, VDR inh 1%, 12-LOX inh inconclusive and G9a inh -10%[2.33 µM].
For N#Cc1ccc(NC(=O)NCCNc2ccccn2)cc1 the results were 12-LOX inh 26%.
Cc1ccc(C)c(NC(=O)CCN2CCc3ccccc3C2)c1 was read as Glioma ERSR ind 2%, Sfp PPTase inh 6%, VDR inh 2%, 12-LOX inh -2% and G9a inh 50µM*.
`N#Cc1cccc(NC(=O)c2cc(Cl)cc(Cl)c2)c1` gave 12-LOX inh -19%.
For Cc1ccc(-c2cn(-c3ccccc3)c(=S)[nH]2)cc1C the results were Glioma ERSR ind -1%, Sfp PPTase inh -24%, VDR inh -14%, 12-LOX inh 35µM* and G9a inh 45µM*.
O=C(NC(=S)N1CCCC1)c1ccc(Cl)cc1Cl was read as Glioma ERSR ind 0%, Sfp PPTase inh 15%, VDR inh 3%, 12-LOX inh 0% and G9a inh 11%.
Screening CCOC(=O)C1=C(O)/C(=C/c2ccc(-c3ccccc3C(=O)O)o2)SC1=Nc1ccc(OC)cc1 returned Glioma ERSR ind -7%, Sfp PPTase inh -19%, VDR inh 2%, 12-LOX inh inconclusive and G9a inh -28%[12.7 µM].
For CCc1ccc(Nc2n[n+](-c3ccccc3)c(-c3ccc(OC)c(Br)c3)s2)cc1 the results were Glioma ERSR ind -5%, Sfp PPTase inh -6%, VDR inh 2%, 12-LOX inh inconclusive and G9a inh 35µM*.
`Cn1c2ccc(CC(=O)O)cc2c2cc(CC(=O)O)ccc21` gave Glioma ERSR ind -3%, Sfp PPTase inh -13%, VDR inh 0%, 12-LOX inh -15% and G9a inh 50µM*.
O=C1c2nc3cc(-c4ccco4)[nH]n3c(=O)c2CN1Cc1ccccc1 was read as Glioma ERSR ind -4%, Sfp PPTase inh 20µM*, VDR inh -2%, 12-LOX inh 22µM* and G9a inh inconclusive.
For O=C(O)CCC(NC(=O)c1ccc(-c2ccc(Cl)cc2)s1)C(=O)O (stereo not drawn) the results were 12-LOX inh 9%.
For OCc1ccc(CN2C[C@H](O)C[C@H]2c2nc(-c3cccnc3)no2)o1 the results were 12-LOX inh -4%[176 µM].
O=C(COc1ccccc1)N1CC(CNc2cccnc2)C2(C1)CN(c1ccccc1)C2 (stereo not drawn) was read as 12-LOX inh 5%[176 µM].
`c1ccc(-c2cnc(CSc3ncnc4sccc34)o2)cc1` gave Glioma ERSR ind -1%, Sfp PPTase inh 50µM*, VDR inh 8%, 12-LOX inh inconclusive and G9a inh 14µM*.
`Cc1nc2cc(-c3cccs3)nn2c(NCC(C)(C)CN(C)C)c1C` gave Glioma ERSR ind -2%, Sfp PPTase inh -3%, VDR inh 18%, 12-LOX inh 0% and G9a inh 50µM*.
`COc1ccc(NC(=O)C(C)N(C)Cc2ccc3ccccc3c2)cc1` (stereo not drawn) gave Glioma ERSR ind 3%, Sfp PPTase inh -15%, VDR inh -11%, 12-LOX inh -17% and G9a inh -10%.
Cc1cnc(C(=O)OCC(=O)c2cc(C)n(CCc3ccc(F)cc3)c2C)cn1 was read as Glioma ERSR ind -2% and 12-LOX inh -41%.
`O=C(Nc1ncn(Cc2cccc(C(F)(F)F)c2)n1)c1ccn(COc2ccc(Cl)cc2)n1` gave 12-LOX inh 42%.
Cn1cccc1C(=O)N1CCCCCCNC(=O)[C@@H]2CCC[C@@H]21 was read as 12-LOX inh 50%.
CC(C[N+](C)(C)C)OC(=O)c1ccc2c(c1)OCO2 (stereo not drawn) was read as 12-LOX inh 25µM*.
`Cc1ccc(S(=O)(=O)NN2C(=O)/C(=C\c3ccc(Cl)cc3)SC2=S)cc1` gave Glioma ERSR ind -2%, Sfp PPTase inh 17%, VDR inh -11%, 12-LOX inh -26% and G9a inh -10%.
For COC(=O)Cc1ccc(NC(=S)NCCSc2ccc(C)cc2)cc1 the results were Glioma ERSR ind -1%, Sfp PPTase inh -4%, VDR inh -9%, 12-LOX inh 45µM* and G9a inh inconclusive.
For COc1cc(C(=O)NCC(=O)N/N=C/c2ccccn2)cc(OC)c1OC the results were Glioma ERSR ind 0%, Sfp PPTase inh 45µM*, VDR inh 1%, 12-LOX inh -6% and G9a inh 9%.
COc1ccc(-c2nc(CS(=O)CC(=O)NC3CCCC(C)C3C)c(C)o2)cc1OC (stereo not drawn) was read as Glioma ERSR ind -1%, Sfp PPTase inh -2%, VDR inh 12%, 12-LOX inh -14% and G9a inh 56µM*.
`Cc1ccc(-c2nc(CCNC(=O)Nc3cccc(F)c3)co2)cc1` gave 12-LOX inh -7%.
O=C(NC1CCN(Cc2ccccc2)CC1)C(F)(F)F was read as 12-LOX inh 48%.
`CCOC(=O)C(NC(=O)c1cc(C)cc(C)c1)C(=O)OCC` gave 12-LOX inh -28%.
Screening Cc1ccc2nc(-c3cccc(N)c3)oc2c1 returned Glioma ERSR ind -10%, Sfp PPTase inh -1%, VDR inh -6%, 12-LOX inh -2% and G9a inh 0%.
For CCc1c(C)[nH]n(-c2nc(-c3ccccc3)cs2)c1=O the results were Glioma ERSR ind 1%, Sfp PPTase inh 5%, VDR inh 10%, 12-LOX inh 26% and G9a inh 50µM*.
Screening O=C(Nc1cccc(/C=C/c2ccccn2)c1)c1ccc(-n2cncn2)c([N+](=O)[O-])c1 returned Glioma ERSR ind -6%, VDR inh 10%, 12-LOX inh -3% and G9a inh 35µM*.
Screening CO[C@H]1C(=O)N(C(C)C)[C@H]1C1CCN(Cc2ccc(C)s2)CC1 returned 12-LOX inh 26%.
`CC1CCC(=NO)CC1` (stereo not drawn) gave 12-LOX inh -23%.
For Cc1ccc(C(=O)/C=C/c2ccc(-c3ccc(C)c(Cl)c3)o2)cc1 the results were 12-LOX inh 14µM*.
`CCC(C)NC(=O)CC1Oc2ccc(C)cc2NC1=O` (stereo not drawn) gave Glioma ERSR ind -5%, Sfp PPTase inh inconclusive, VDR inh -4%, 12-LOX inh inactive and G9a inh 45µM*.
`O=[N+]([O-])c1ccc(OCCCCN2CCc3ccccc3C2)cc1` gave Glioma ERSR ind -3%, Sfp PPTase inh -28%, VDR inh -5%, 12-LOX inh inconclusive and G9a inh 35µM*.
CCOc1ccc(NC(=O)c2c(NCc3cc(OC)c(OC)cc3OC)sc3c2CCCC3)cc1 was read as Glioma ERSR ind -4%, VDR inh -7%, 12-LOX inh inconclusive and G9a inh 13µM*.
For O=C(C[C@H]1NC(=O)c2ccccc2NC1=O)Nc1nc(-c2ccc3c(c2)OCO3)cs1 the results were 12-LOX inh 17%.

High-throughput results: PubChem BioAssay, National Center for Advancing Translational Sciences (NCATS)
